According to PubChem BioAssay AID1159580 (chemical genetic matrix, 2015):
Where “and” joins values, the source holds several entries; their conditions need not be identical. Equal entries are not always repeated. The whole screen tested about 5,500 compounds, of which about 2,000 (36%) were called active. Not shown: some 18% with an inconclusive outcome. This is one part of the list. Values without a mark were called inactive. Cut-off read from the data, not from the text of the source: active = normalized growth mostly below about 0.91 (no sharp cut-off); inconclusive = no clear call, values can overlap the other calls; inactive = mostly above about 0.92.

Assay: chemical genetic growth profiling, strain panel (AID 1159580);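 note: tested at 20 µM; growth read once vehicle control cultures reached saturation at 30 °C; 1 = growth at the plate median or of vehicle wells; lower values mean less growth of the strain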
Settings: S. cerevisiae deletion strains, growth OD

## C[C@@H](N)[C@@H](O)c1ccccc1
Locus YAL021C, strain ccr4, active compounds read low
  normalized growth: 0.991
Locus YAL026C, strain drs2, active compounds read low
  normalized growth: 0.89 (active)
Locus YAL030W, strain snc1, active compounds read low
  normalized growth: 0.98
Locus YBL061C, strain skt5, active compounds read low
  normalized growth: 1.01
Locus YBR009C, strain hhf1, active compounds read low
  normalized growth: 1
Locus YBR021W, strain FUR4, active compounds read low
  normalized growth: 1.05
Locus YBR023C, strain chs3, active compounds read low
  normalized growth: 0.997
Locus YBR171W, strain sec66, active compounds read low
  normalized growth: 1
Locus YBR229C, strain ROT2, active compounds read low
  normalized growth: 0.967
Locus YBR231C, strain swc5, active compounds read low
  normalized growth: 0.969
Locus YBR279W, strain paf1, active compounds read low
  normalized growth: 1.01
Locus YCL011C, strain gbp2, active compounds read low
  normalized growth: 0.994
Locus YCL016C, strain dcc1, active compounds read low
  normalized growth: 0.985
Locus YCL029C, strain bik1, active compounds read low
  normalized growth: 0.982
Locus YCL069W, strain vba3, active compounds read low
  normalized growth: 1
Locus YCR088W, strain abp1, active compounds read low
  normalized growth: 0.992
Locus YDL005C, strain med2, active compounds read low
  normalized growth: 0.977
Locus YDL035C, strain GPR1, active compounds read low
  normalized growth: 1
Locus YDL040C, strain nat1, active compounds read low
  normalized growth: 1
Locus YDL074C, strain BRE1, active compounds read low
  normalized growth: 1.05
Locus YDL101C, strain DUN1, active compounds read low
  normalized growth: 0.983
Locus YDL134C, strain PPH21, active compounds read low
  normalized growth: 0.987
Locus YDL185W, strain tfp1, active compounds read low
  normalized growth: 0.966
Locus YDL192W, strain arf1, active compounds read low
  normalized growth: 1.02
Locus YDR001C, strain nth1, active compounds read low
  normalized growth: 1.01
Locus YDR069C, strain doa4, active compounds read low
  normalized growth: 0.985
Locus YDR101C, strain arx1, active compounds read low
  normalized growth: 0.989
Locus YDR137W, strain rgp1, active compounds read low
  normalized growth: 0.862
Locus YDR150W, strain NUM1, active compounds read low
  normalized growth: 0.994
Locus YDR159W, strain sac3, active compounds read low
  normalized growth: 0.949
Locus YDR162C, strain NBP2, active compounds read low
  normalized growth: 0.951
Locus YDR195W, strain ref2
  normalized growth: 0.988
Locus YDR297W, strain sur2, active compounds read low
  normalized growth: 0.994
Locus YDR318W, strain mcm21, active compounds read low
  normalized growth: 0.978
Locus YDR334W, strain swr1, active compounds read low
  normalized growth: 0.997
Locus YDR335W, strain msn5, active compounds read low
  normalized growth: 0.988
Locus YDR388W, active compounds read low
  normalized growth: 0.994
Locus YDR392W, strain spt3, active compounds read low
  normalized growth: 0.955
Locus YDR502C, strain sam2, active compounds read low
  normalized growth: 0.991
Locus YEL003W, strain gim4, active compounds read low
  normalized growth: 0.995
Locus YEL037C, strain rad23, active compounds read low
  normalized growth: 1.01
Locus YEL061C, strain CIN8 (second series), active compounds read low
  normalized growth: 0.993
Locus YEL061C, strain CIN8, active compounds read low
  normalized growth: 0.987
Locus YER015W, strain faa2, active compounds read low
  normalized growth: 0.995
Locus YER016W, strain bim1, active compounds read low
  normalized growth: 0.975
Locus YER110C, active compounds read low
  normalized growth: 0.974
Locus YER111C, strain swi4, active compounds read low
  normalized growth: 0.981
Locus YER155C, strain BEM2 (second series), active compounds read low
  normalized growth: 0.973
Locus YER155C, strain BEM2, active compounds read low
  normalized growth: 1.02
Locus YER167W, strain BCK2, active compounds read low
  normalized growth: 0.999
Locus YFR010W, strain ubp6, active compounds read low
  normalized growth: 1
Locus YGL078C, strain dbp3, active compounds read low
  normalized growth: 0.991
Locus YGL086W, strain mad1, active compounds read low
  normalized growth: 1.03
Locus YGL167C, strain pmr1, active compounds read low
  normalized growth: 0.999
Locus YGL173C, strain kem1, active compounds read low
  normalized growth: 0.993
Locus YGL227W, strain vid30, active compounds read low
  normalized growth: 1.01
Locus YGL240W, strain doc1, active compounds read low
  normalized growth: 1
Locus YGL248W, strain PDE1, active compounds read low
  normalized growth: 0.974
Locus YGL253W, strain hxk2, active compounds read low
  normalized growth: 0.99
Locus YGR135W, strain pre9, active compounds read low
  normalized growth: 0.949
Locus YGR252W, strain gcn5, active compounds read low
  normalized growth: 0.968
Locus YHR013C, strain ard1, active compounds read low
  normalized growth: 0.975
Locus YHR027C, strain rpn1, active compounds read low
  normalized growth: 1
Locus YHR030C, strain SLT2, active compounds read low
  normalized growth: 1 and 1.03
Locus YHR079C, strain IRE1 (second series), active compounds read low
  normalized growth: 0.993
Locus YHR079C, strain IRE1, active compounds read low
  normalized growth: 1.02
Locus YHR094C, strain hxt1, active compounds read low
  normalized growth: 0.973
Locus YHR129C, strain ARP1, active compounds read low
  normalized growth: 0.997
Locus YHR142W, strain chs7, active compounds read low
  normalized growth: 0.971
Locus YHR200W, strain rpn10, active compounds read low
  normalized growth: 0.997
Locus YIL066C, strain RNR3, active compounds read low
  normalized growth: 0.966
Locus YIL073C, strain SPO22, active compounds read low
  normalized growth: 1.03
Locus YIL125W, strain kgd1, active compounds read low
  normalized growth: 0.986
Locus YIR030C, strain dcg1, active compounds read low
  normalized growth: 0.999
Locus YJL092W, strain hpr5, active compounds read low
  normalized growth: 1
Locus YJL095W, strain BCK1 (second series), active compounds read low
  normalized growth: 0.999
Locus YJL095W, strain BCK1, active compounds read low
  normalized growth: 0.928 and 1.01
Locus YJL115W, strain asf1, active compounds read low
  normalized growth: 0.991
Locus YJL129C, strain trk1, active compounds read low
  normalized growth: 0.992
Locus YJL134W, strain LCB3, active compounds read low
  normalized growth: 0.988
Locus YJL154C, strain vps35, active compounds read low
  normalized growth: 0.993
Locus YJL164C, strain tpk1, active compounds read low
  normalized growth: 1.01
Locus YJL166W, strain qcr8, active compounds read low
  normalized growth: 0.983
Locus YJL168C, strain set2, active compounds read low
  normalized growth: 1.01
Locus YJL187C, strain SWE1 (second series), active compounds read low
  normalized growth: 0.964
Locus YJR043C, strain POL32, active compounds read low
  normalized growth: 1.01
Locus YJR066W, strain TOR1, active compounds read low
  normalized growth: 0.942
Locus YJR075W, strain HOC1, active compounds read low
  normalized growth: 0.984
Locus YKL009W, strain mrt4, active compounds read low
  normalized growth: 1.04
Locus YKL068W, active compounds read low
  normalized growth: 0.978
Locus YKL085W, strain MDH1 (second series), active compounds read low
  normalized growth: 0.998
Locus YKL085W, strain MDH1, active compounds read low
  normalized growth: 0.998
Locus YKL160W, strain elf1, active compounds read low
  normalized growth: 0.974
Locus YKR001C, strain vps1, active compounds read low
  normalized growth: 1.01
Locus YKR026C, strain gcn3, active compounds read low
  normalized growth: 1.02
Locus YKR091W, strain srl3, active compounds read low
  normalized growth: 0.987
Locus YLL001W, strain dnm1, active compounds read low
  normalized growth: 1.01
Locus YLL026W, active compounds read low
  normalized growth: 0.995
Locus YLL041C, strain sdh2, active compounds read low
  normalized growth: 1.01
Locus YLR027C, strain aat2, active compounds read low
  normalized growth: 0.995
Locus YLR039C, strain RIC1, active compounds read low
  normalized growth: 0.953
Locus YLR058C, strain SHM2, active compounds read low
  normalized growth: 0.978
Locus YLR102C, strain apc9, active compounds read low
  normalized growth: 0.99
Locus YLR113W, strain HOG1, active compounds read low
  normalized growth: 1.03
Locus YLR221C, strain rsa3, active compounds read low
  normalized growth: 0.994
Locus YLR258W, strain gsy2, active compounds read low
  normalized growth: 1.01
Locus YLR262C, strain YPT6 (second series), active compounds read low
  normalized growth: 0.823 (active)
Locus YLR262C, strain YPT6, active compounds read low
  normalized growth: 0.927
Locus YLR268W, strain sec22, active compounds read low
  normalized growth: 0.988
Locus YLR320W, strain mms22, active compounds read low
  normalized growth: 0.955
Locus YLR330W, strain CHS5, active compounds read low
  normalized growth: 0.997
Locus YLR342W, strain FKS1 (second series), active compounds read low
  normalized growth: 1.06
Locus YLR342W, strain FKS1, active compounds read low
  normalized growth: 0.995
Locus YLR357W, strain rsc2, active compounds read low
  normalized growth: 0.988
Locus YLR370C, strain arc18, active compounds read low
  normalized growth: 1
Locus YLR371W, strain rom2, active compounds read low
  normalized growth: 0.975
Locus YLR384C, strain iki3, active compounds read low
  normalized growth: 0.977
Locus YLR418C, strain cdc73, active compounds read low
  normalized growth: 0.939
Locus YML016C, strain PPZ1, active compounds read low
  normalized growth: 0.994
Locus YML032C, strain rad52, active compounds read low
  normalized growth: 0.967
Locus YML120C, strain ndi1, active compounds read low
  normalized growth: 0.992
Locus YML124C, strain tub3, active compounds read low
  normalized growth: 0.993
Locus YMR058W, strain fet3, active compounds read low
  normalized growth: 0.972
Locus YMR078C, strain ctf18, active compounds read low
  normalized growth: 1.01
Locus YMR125W, strain sto1, active compounds read low
  normalized growth: 0.983
Locus YMR129W, active compounds read low
  normalized growth: 0.997
Locus YMR205C, strain PFK2, active compounds read low
  normalized growth: 0.998
Locus YMR223W, strain ubp8, active compounds read low
  normalized growth: 0.964
Locus YMR231W, strain pep5, active compounds read low
  normalized growth: 1
Locus YMR263W, strain SAP30, active compounds read low
  normalized growth: 0.987
Locus YMR307W, strain GAS1, active compounds read low
  normalized growth: 1.09
Locus YNL067W, strain RPL9B, active compounds read low
  normalized growth: 0.975
Locus YNL071W, strain lat1, active compounds read low
  normalized growth: 0.989
Locus YNL153C, strain GIM3, active compounds read low
  normalized growth: 0.974
Locus YNL183C, strain NPR1, active compounds read low
  normalized growth: 0.929
Locus YNL209W, strain ssb2, active compounds read low
  normalized growth: 1.01
Locus YNL233W, strain BNI4, active compounds read low
  normalized growth: 1
Locus YNL248C, strain rpa49, active compounds read low
  normalized growth: 0.99
Locus YNL250W, strain rad50, active compounds read low
  normalized growth: 0.992
Locus YNL271C, strain bni1, active compounds read low
  normalized growth: 0.995
Locus YNL298W, strain CLA4, active compounds read low
  normalized growth: 0.982
Locus YNL307C, strain MCK1, active compounds read low
  normalized growth: 0.984
Locus YNL322C, strain KRE1 (second series), active compounds read low
  normalized growth: 0.99
Locus YNR049C, strain mso1, active compounds read low
  normalized growth: 1.01
Locus YNR052C, strain pop2, active compounds read low
  normalized growth: 0.973
Locus YOL006C, strain TOP1, active compounds read low
  normalized growth: 1.02
Locus YOL012C, strain htz1
  normalized growth: 1.02
Locus YOL147C, strain pex11, active compounds read low
  normalized growth: 0.996
Locus YOR001W, strain rrp6, active compounds read low
  normalized growth: 1
Locus YOR061W, strain CKA2, active compounds read low
  normalized growth: 0.98
Locus YOR069W, strain VPS5, active compounds read low
  normalized growth: 1
Locus YOR070C, strain gyp1, active compounds read low
  normalized growth: 0.999
Locus YOR080W, strain dia2, active compounds read low
  normalized growth: 1
Locus YOR083W, strain WHI5, active compounds read low
  normalized growth: 0.948
Locus YOR106W, strain vam3, active compounds read low
  normalized growth: 1
Locus YOR136W, strain idh2, active compounds read low
  normalized growth: 0.993
Locus YOR144C, strain elg1, active compounds read low
  normalized growth: 0.989
Locus YOR184W, strain ser1, active compounds read low
  normalized growth: 1.01
Locus YOR231W, strain MKK1, active compounds read low
  normalized growth: 1.01
Locus YOR265W, strain rbl2, active compounds read low
  normalized growth: 0.993
Locus YOR270C, strain vph1, active compounds read low
  normalized growth: 0.9
Locus YOR290C, strain snf2, active compounds read low
  normalized growth: 0.993
Locus YOR316C, strain cot1, active compounds read low
  normalized growth: 0.985
Locus YPL051W, strain arl3, active compounds read low
  normalized growth: 0.981
Locus YPL078C, strain atp4, active compounds read low
  normalized growth: 0.98
Locus YPL106C, strain sse1, active compounds read low
  normalized growth: 1
Locus YPL240C, strain hsp82, active compounds read low
  normalized growth: 1
Locus YPL241C, strain CIN2, active compounds read low
  normalized growth: 0.989
Locus YPL256C, strain CLN2, active compounds read low
  normalized growth: 1.03
Locus YPR119W, strain clb2, active compounds read low
  normalized growth: 1.01
Locus YPR141C, strain kar3, active compounds read low
  normalized growth: 0.994
Locus YPR163C, strain tif3, active compounds read low
  normalized growth: 0.971
Locus YPR167C, strain met16, active compounds read low
  normalized growth: 1
Strain wtn01, active compounds read low
  normalized growth: 1.03
